Compound activity: PubChem, National Center for Advancing Translational Sciences (NCATS)
TGFb inhibitor – qHTS for Inhibitors of TGF-b. HepG2 CAGA-GFP TGF-b/SMAD3 reporter, GFP fluorescence, 18 h; TGF-beta stimulated, 500 pg/mL final. Potency, µM (top dose mostly 46.1 µM), usual class: inhibitors. actives 1.2% (n = 410,000); further: nearly all actives have a fitted effect of over 65% in size
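HEPG2 CAGA-GFP cells (1000/well, DMEM with 1% FBS) were pre-incubated 2 h at 37 degrees C, given compound by pin tool, then stimulated with TGF-beta at 500 pg/mL final for 18 h before per-cell GFP fluorescence imaging.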
Gal4-VP16 FLuc – VP16 counterscreen qHTS for inhibitors of ROR gamma transcriptional activity. actives 3.5% (n = 310,000). Potency, µM (doses to about 53.6 µM), usual class: inhibitors. Drosophila S2 Gal4-VP16 UAS-luciferase, luminescence, 20 h;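 further: Gal4-VP16 expression switched on by copper sulfate through the metallothionein promoter; nearly all actives have a fitted effect of over 50% in size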
S2 tox – Viability Counterscreen for Primary qHTS for Inhibitors of ATXN expression | S2 cells (HEK-293 line with an ATXN2-luciferase reporter) viability, CellTiter-Fluor protease fluorescence, 24 h | Potency, µM (series often up to 56.7 µM), actives largely listed as cytotoxic | actives 0.49% (n = 400,000); further: nearly all actives have a fitted effect of over 40% in size
RORgamma inh – qHTS for inhibitors of ROR gamma transcriptional activity; actives 5.4% (n = 310,000); Potency, µM (titrated, usually from 53.6 µM), actives largely listed as inhibitors; Drosophila S2 Gal4-RORgamma UAS-luciferase reporter, 20 h; further: nearly all actives have a fitted effect of over 60% in size
Target sequence (P51450 whole entry, looked up, the tested form may be a part): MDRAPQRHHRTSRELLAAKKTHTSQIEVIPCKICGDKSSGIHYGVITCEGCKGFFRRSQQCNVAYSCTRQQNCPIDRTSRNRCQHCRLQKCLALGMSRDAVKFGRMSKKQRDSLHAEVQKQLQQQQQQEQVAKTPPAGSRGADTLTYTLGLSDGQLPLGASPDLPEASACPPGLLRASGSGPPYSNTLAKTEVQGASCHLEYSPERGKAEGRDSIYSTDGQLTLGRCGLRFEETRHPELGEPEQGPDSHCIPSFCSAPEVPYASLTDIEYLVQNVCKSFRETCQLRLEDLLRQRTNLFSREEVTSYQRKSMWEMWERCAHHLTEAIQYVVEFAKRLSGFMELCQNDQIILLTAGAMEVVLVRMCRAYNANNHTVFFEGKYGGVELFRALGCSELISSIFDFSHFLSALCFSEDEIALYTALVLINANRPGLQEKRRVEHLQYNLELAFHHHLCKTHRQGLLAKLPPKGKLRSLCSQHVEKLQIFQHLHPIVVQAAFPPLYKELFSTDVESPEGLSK
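Luminescence from a UAS-regulated Photinus luciferase reporter in stably transfected Drosophila Schneider cells is measured; decreased signal marks ROR gamma inhibition. Fusion expression is induced by 700 uM copper sulfate for 20 hr.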
ATXN2 expr inh – Primary qHTS for Inhibitors of ATXN expression; HEK-293 ATXN2-luciferase reporter, luminescence, 24 h; Potency, µM (top dose mostly 57 µM), most hits filed as inhibitors; actives 0.72% (n = 360,000); AID 1745845, 2022; further: nearly all actives have a fitted effect of over 55% in size
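ATXN2-luciferase reporter cells (luciferase flanked by upstream and downstream ATXN2 gene portions) were treated 24 h at 37 °C with compounds at up to 57 uM. SteadyGlo luminescence gave expression; GF-AFC fluorescence gave viability.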
HepG2 viability – qHTS for Inhibitors of TGF-b: Cytotox Counterscreen; HepG2 CAGA-GFP viability, ATP luminescence, 18 h; Potency, µM (titrated, usually from 46.1 µM), hits mostly cytotoxic; actives 0.76% (n = 410,000)
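HepG2 CAGA-GFP cells (1000/well, DMEM with 1% FBS) received compound, then TGF-beta at 500 pg/mL final, and were incubated 18 hours at 37 degrees C. Viability was read by CellTiter-Glo luminescence. Media-only wells were set as complete cell-killing and DMSO as no toxicity.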
A number is an active result; . = inactive; ? = inconclusive; / = no result shown; [ ] = remark or other dose. Most compounds without a hit are left out; they make up all but 6.3% or so of the library. The call rests on the fitted dose curve; in most records, active means well fitted curve in the direction sought with a large enough effect; inconclusive means small, poorly fitted or top-dose-only effect, or another doubt; inactive means no such curve, though single readings can be large; an effect the other way counts as inactive or inconclusive.

SMILES | TGFb inhibitor | Gal4-VP16 FLuc | S2 tox | RORgamma inh | ATXN2 expr inh | HepG2 viability
COc1ccc(CCNCC(O)COc2cccc(Br)c2)cc1 (stereo not drawn) | . | . | . | . | ? | 13µM
CN(C)CCCNC(=O)c1cccc(-c2cnc3cccnn23)c1 | . | / | . | / | . | .
CO[C@H]1COC(=O)[C@H]2CCCN2C(=O)C/C=C\[C@@H](C)[C@H](OC)COC(=O)[C@@H](OCc2ccccc2)/C=C\[C@@H]1C | / | .[10 µM] | / | .[10 µM] | / | /
COc1ccccc1NC(=O)C(=O)N/N=C/c1cccs1 | . | 3.2µM | . | 2µM | . | .
O=C(Nc1cccc(OC(F)(F)F)c1)c1cccc2c(-c3cccnc3)coc12 | ? | / | ? | / | . | .
Oc1ccc(Br)cc1-c1cc(-c2ccccc2Cl)[nH]n1 | . | . | . | 2.8µM | . | .
COc1ccccc1CN1CC(C(=O)N(C)CCc2nc3ccc(F)cc3[nH]2)CCC1=O (stereo not drawn) | . | . | . | . | . | .
COc1cc(=O)n2c(c1C(=O)N(C)Cc1nccs1)CCN(Cc1cccc(F)c1F)CC2 | / | / | . | / | / | /
Oc1ccc(C[C@H]2CNC(=S)N2CC2CCCN2C[C@H](Cc2ccc(O)cc2)N2C[C@H](Cc3ccccc3)N(CCc3ccccc3)C2=S)cc1 (stereo partly drawn) | ? | / | . | / | ? | .
Cc1ccc(Sc2ccc(NC(=O)CCl)cc2)c(C)c1 | ? | 5µM | / | 2.8µM | 32µM | .
C=CCn1c(SCC)nc2ccccc2c1=O | . | / | / | / | / | .
Cn1cc(CN2CCCC(C(=O)Nc3ccc(-c4cccc(F)c4)cc3)C2)cn1 (stereo not drawn) | ? | . | 31.6µM | . | / | .
CCCCn1c(CNC(=O)c2cccs2)nc2ccccc21 | . | ? | . | 11µM | . | .
CCCC(=O)N/C(N)=N/c1nc2ccccc2o1 | . | . | . | 10µM | . | .
N#CC(c1cccc([N+](=O)[O-])c1)C(CC(=O)c1ccccc1)c1ccccc1 (stereo not drawn) | . | / | . | / | / | .
CCOC(=O)C1=C(C2=CCCCC2)c2ccc(OC)cc2N(S(=O)(=O)C(F)(F)F)C1C(=O)OCC (stereo not drawn) | 14.1µM | / | ? | / | ? | .
CN(C)CCCN(Cc1ccccc1)C(=S)Nc1cccc(C(F)(F)F)c1 | ? | . | ? | . | . | .
CCOC(=O)C1=NN(C(=O)c2ccc(C)cc2)C(O)(c2ccc(Cl)cc2)C1 (stereo not drawn) | . | ? | . | ? | . | .
O=C(O)CCC(=O)Nc1ccc2c(c1)Cc1cc(NC(=O)CCC(=O)O)ccc1-2 | . | . | ? | . | / | .
CCCOC(=O)Nc1ccc(N2CCCCC2)cc1 | . | ? | . | 11µM | . | .
CN(C)CCCNc1nc2cc(-c3cccc(Cl)c3)sc2c(=O)n1C | ? | / | ? | / | ? | 11µM
O=[N+]([O-])c1c(C(Cl)Cl)nn(-c2ccccc2)c1N1CCCC1 | ? | ? | . | 7.08µM | . | .
O=C(CO)[C@@H](O)[C@H](O)[C@@H](O)CO | / | / | . | / | . | /
Fc1ccc(-c2ccnc(=S)[nH]2)cc1 | . | 2.8µM | . | 3.5µM | . | .
c1ccc(C[C@H]2CNCCN2CCc2cccc3ccccc23)cc1 | ? | / | ? | / | ? | .
SMILES | TGFb inhibitor | Gal4-VP16 FLuc | S2 tox | RORgamma inh | ATXN2 expr inh | HepG2 viability
Cc1cccc(NC(=S)N2CCN(S(=O)(=O)c3ccc(F)cc3)CC2)c1 | . | . | . | 13µM | . | .
COc1ccccc1NC(=O)CNC(=O)c1ccc(Br)o1 | . | . | . | . | / | .
COc1ccc(C2c3c(oc4ccc(F)cc4c3=O)C(=O)N2Cc2ccc3c(c2)OCO3)cc1 (stereo not drawn) | . | / | . | / | . | .
C[C@@H](NC(=O)c1nc[nH]c1C(=O)N[C@@H](CCCCNC(=O)OC(C)(C)C)C(=O)OC(C)(C)C)c1ccccc1 | ? | . | ? | . | ? | .
O=C(Nc1ccc(Cl)cc1)N1CCN(c2ccc3nnc(-c4ccc(F)cc4)n3n2)CC1 | 14.1µM | .[0.365 µM] | ? | . | ? | .
CCN(CC)S(=O)(=O)c1ccc(NN)nc1 | . | 17.8µM | . | 4.47µM | ? | .
N#Cc1c(N)n(C2OC(CO)C(O)C2O)c2ncnc(N)c12 (stereo not drawn) | ? | / | ? | / | 0.299µM | .
CC(C)N1CCc2c(sc(NC(=O)c3ccc(S(=O)(=O)N4CCc5ccccc54)cc3)c2C(N)=O)C1 | ? | ? | ? | ? | ? | 13µM
CCOc1ccc(CCNC(=O)c2cc3c(=O)oc4ccc(C)cc4c3s2)cc1OCC | ? | / | . | / | . | .
CC(=O)Nc1ccc2nc(-c3ccncc3)[nH]c2c1 | . | . | . | . | . | .
Cc1ccc(/C=N/n2c(C3CCCCC3)n[nH]c2=S)s1 | . | 3.2µM | . | 3.2µM | . | .
C(=C\c1nc(N2CCCC2)c2ccccc2n1)/c1ccccc1 | ? | . | ? | . | ? | .
Cc1ccc(-n2ncc3c(Nc4ccccc4C)ncnc32)cc1 | . | / | . | / | . | .
CCCCC/C=C\C\C=C/C=C/C=C/[C@@H](SCC(N)C(=O)NCC(=O)O)[C@@H](O)CCCC(=O)O (stereo partly drawn) | / | . | / | . | / | /
CC1CN(CN2C(=O)c3ccccc3C2=O)CC(C)O1 (stereo not drawn) | . | 12.6µM | . | . | . | .
O=C(NCc1nc2ccccc2[nH]1)c1cccc(S(=O)(=O)N2CCOCC2)c1 | . | . | . | . | . | .
CCCN1CCC(=O)N(C(CSc2ccc(C)cc2)CC(C)C)CC1 (stereo not drawn) | ? | . | / | . | / | .
Cc1cc(C(=O)CN2C(=O)c3ccccc3S2(=O)=O)c(C)n1-c1ccccc1 | . | 11.2µM | . | 11.2µM | 4.47µM | .
O=C1CC(c2ccco2)Cc2[nH]c(=O)c(C(=O)Nc3ccccc3)cc21 (stereo not drawn) | . | / | / | / | / | .
CC(=O)N/N=C/c1c(C)[nH]n(-c2ccccc2)c1=O | . | 11µM | . | 5µM | . | .
O=C1C(C=Nc2ccc(F)cc2)=C(O)c2ccccc21 | . | . | . | . | . | .
CCOC(=O)C1=C(Cc2ccc(Cl)cc2)C(=O)c2ccccc2C1=O | ? | ? | / | 8.9µM | 20µM | 11µM
O=C(c1ccc(CSc2nc3ccncc3n2Cc2cccc(F)c2)cc1)N1CCCCC1 | ? | / | . | / | . | .
COc1ccc(N=CC2=C(O)c3ccccc3C2=O)c(OC)c1 | . | 3.98µM | . | 3.98µM | ? | .
Cc1ccc(Cl)cc1N1CCN(Cc2nc3ccsc3c(=O)[nH]2)CC1 | . | ? | ? | 11µM | . | .
CCOC(=O)c1[nH]c2ccc(OC)cc2c1NC(=S)N1CCN(c2cccc(C)c2C)CC1 | 17.8µM | ? | . | 4.47µM | . | 10µM
